Measurements reported in the supplement of paper PMC11060735.
Structures can show the parent of a compound that is named as a salt. ± gives the standard deviation of the averaged measurements. In all, about 1,800 compounds were measured (“GFP- (p16Ink4a-) cell count relative to negative-control wells”: median about 0.99, lowest 2% from about 0.5 on). The entries come from a sample that favours the lowest values as a whole.

These molecules were tested on mouse p16Ink4a+/- lung fibroblasts (INKBRITE, bleomycin-injured) (assay: GFP- (p16Ink4a-) cell count relative to negative-control wells (fold of vehicle); higher = more p16Ink4a- cells surviving). Conditions: 1 µM; 3 days.

In order of rising GFP-:
1. CCOc1ccccc1-n1c(C(C)N2CCN(C(=O)COc3ccc(Cl)cc3)CC2)nc2ccccc2c1=O (stereo not given) [Erastin]  0.31
2. CC(C)[C@]12O[C@H]1[C@@H]1O[C@]13[C@]1(O[C@H]1C[C@H]1C4=C(CC[C@@]13C)C(=O)OC4)[C@@H]2O [Triptolide]  0.366
3. C[C@H]1CCC/C=C/[C@@H]2C[C@H](O)C[C@H]2[C@H](O)/C=C/C(=O)O1 [Brefeldin A]  0.4
4. CO[C@H]1CCC(O[C@H]2C[C@H]([C@]3(C)CC[C@]4(C[C@H](O)[C@@H](C)[C@@H]([C@@H](C)/C=C(\C)C(=O)[C@H](C)C[C@H](C)C(=O)O)O4)O3)O[C@]3(O[C@@H]([C@H]4O[C@@](O)(CO)[C@H](C)C[C@@H]4C)C[C@@H]3C)[C@@H]2C)O[C@@H]1C (stereo not given in full) [Nanchangmycin]  0.412
5. CC[C@@H]1[C@@H](C)O[C@@](O)([C@@H](C)[C@H](O)[C@H](C)[C@H]2OC(=O)/C=C/C=C/[C@H](C)[C@H]([C@@H](C)[C@@H](O)[C@H](C)[C@@]3(O)C[C@@H](O[C@H]4C[C@H](O)[C@H](O)[C@H](C)O4)[C@H](CC)[C@@H](C)O3)OC(=O)/C=C/C=C/[C@H]2C)C[C@H]1O[C@H]1C[C@H](O)[C@H](O)[C@H](C)O1 [Elaiophylin]  0.414
6. C/C(=C\c1csc(C)n1)[C@@H]1C[C@@H]2O[C@@H]2CCC[C@H](C)[C@H](O)[C@@H](C)C(=O)C(C)(C)[C@@H](O)CC(=O)O1 [Epothilone A]  0.423
7. C/C=C(\C)C(=O)N[C@@H](c1ccccc1)[C@@H](O)C(=O)O[C@H]1C[C@@]2(O)[C@@H](OC(=O)c3ccccc3)[C@@H]3[C@]4(OC(C)=O)CO[C@@H]4C[C@H](O)[C@@]3(C)C(=O)[C@H](OC(C)=O)C(=C1C)C2(C)C [Cephalomannine]  0.683
8. CN1[C@@H]2CC[C@H]1C[C@@H](OC(=O)C(CO)c1ccccc1)C2 (stereo not given in full) [Atropine]  0.843
9. Cc1sc2c(c1C)C(c1ccc(Cl)cc1)=N[C@@H](CC(=O)Nc1ccc(O)cc1)c1nnc(C)n1-2  0.844 ± 0.048
10. Oc1nc2ccc(Cl)cc2c(N[C@@H]2CN3CCC2CC3)c1-c1nc2ccccc2[nH]1  0.944
11. CCN(CC)C(=O)c1ccc(C2=CC3(CCNCC3)Oc3cccc(O)c32)cc1  0.95
12. C[C@@H]1[C@H](O)[C@@H](C)/C=C/C=C/CC/C=C/C=C/C=C/C=C/[C@H](O[C@H]2O[C@@H](C)[C@H](O)[C@@H](N)[C@H]2O)C[C@@H]2O[C@](O)(C[C@@H](O)[C@H](O)CC[C@@H](O)C[C@@H](O)C[C@@H](O)CC(=O)O[C@H]1C)C[C@H](O)[C@H]2C(=O)O [Nystatin (Fungicidin)]  0.951
13. COc1ccc(C(=O)N2CCCC2=O)cc1 [Aniracetam]  0.968
14. C1=C2CCCN[C@H]2[C@@H]2C[C@H]1[C@H]1CCCCN1C2 [Aloperine]  0.98
15. CC(=O)Nc1ccc(OC[C@](C)(O)C(=O)Nc2ccc([N+](=O)[O-])c(C(F)(F)F)c2)cc1 [Andarine]  1
16. CC(C)NCC(O)c1ccccc1Cl (stereo not given) [Clorprenaline]  1.02
17. C[C@H]1CNCCc2ccc(Cl)cc21 [Lorcaserin]  1.02
18. C/C(=C\c1csc(C)n1)[C@@H]1C[C@@H]2O[C@]2(C)CCC[C@H](C)[C@H](O)[C@@H](C)C(=O)C(C)(C)[C@@H](O)CC(=O)O1 [Epothilone B, Patupilone]  1.03
19. C[C@@H]1CC[C@@]2(OC1)O[C@H]1C[C@H]3[C@@H]4CC=C5C[C@@H](O[C@@H]6O[C@H](CO)[C@@H](O[C@@H]7O[C@@H](C)[C@H](O)[C@@H](O)[C@H]7O)[C@H](O)[C@H]6O[C@@H]6O[C@@H](C)[C@H](O)[C@@H](O)[C@H]6O)CC[C@]5(C)[C@H]4CC[C@]3(C)[C@H]1[C@@H]2C [Dioscin]  1.03
20. O=[N+]([O-])/C=C/c1ccc2c(c1)OCO2  1.03
21. CN1C(=O)CCS(=O)(=O)C1c1ccc(Cl)cc1 (stereo not given) [Chlomezanone, Chlormezanone]  1.03
22. CCNC(=O)C[C@@H]1N=C(c2ccc(Cl)cc2)c2cc(OC)ccc2-n2c(C)nnc21  1.04 ± 0.19
23. CCCN1CCO[C@H]2c3cc(O)ccc3OC[C@@H]21  1.04
24. CNCC(=O)c1ccc(O)c(O)c1 [Adrenolone Hydrochloride]  1.05
25. CN(C)[C@@H]1C(=O)C(C(N)=O)=C(O)[C@@]2(O)C(O)=C3C(=O)c4c(O)cccc4[C@@](C)(O)[C@H]3C[C@@H]12 [Tetracycline]  1.07
26. O=C(O)CNC(=O)c1c(O)c2ccccc2n(Cc2ccccc2)c1=O  1.07 ± 0.046
27. CCOC(=O)c1cncn1C(C)c1ccccc1 (stereo not given) [Etomidate]  1.09
28. C=C1C[C@@H]2[C@H](CC[C@]3(C)C(=O)CC[C@@H]23)[C@@]2(C)C=CC(=O)C=C12 [Exemestane]  1.13
29. Cc1ccc(-n2nccn2)c(C(=O)N2CCN(c3nc4cc(Cl)ccc4o3)CC[C@H]2C)c1 [Suvorexant]  1.13
30. CCc1c(C(=O)C(N)=O)c2c(OCC(=O)O)cccc2n1Cc1ccccc1 [Varespladib]  1.27
